High-throughput results: PubChem, several laboratories
PostGolgi yeast: growth inhibition of a yeast mutant, post-Golgi transport screen. post-Golgi transport phenotypic cell assay. inhibition, % at 10 µM. 98,000 compounds, 0.9% hits. AID 739;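 note: yeast cells grown in 1536-well plates; yeast grown about 18 h at 30C before absorbance read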
D1 allo mod: D1 dopamine receptor (human) allosteric modulation; 58,000 compounds, 5.9% hits; HEK293 D1, CRE-luciferase, dopamine EC30 potentiation; actives deviate in either direction; P21728; AID 641; B-score at 10 µM;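 active = luminescence count or its row- and column-corrected plate score outside the 99.7% band of the plate's sample wells, on either side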
Target sequence (P21728 whole entry, looked up): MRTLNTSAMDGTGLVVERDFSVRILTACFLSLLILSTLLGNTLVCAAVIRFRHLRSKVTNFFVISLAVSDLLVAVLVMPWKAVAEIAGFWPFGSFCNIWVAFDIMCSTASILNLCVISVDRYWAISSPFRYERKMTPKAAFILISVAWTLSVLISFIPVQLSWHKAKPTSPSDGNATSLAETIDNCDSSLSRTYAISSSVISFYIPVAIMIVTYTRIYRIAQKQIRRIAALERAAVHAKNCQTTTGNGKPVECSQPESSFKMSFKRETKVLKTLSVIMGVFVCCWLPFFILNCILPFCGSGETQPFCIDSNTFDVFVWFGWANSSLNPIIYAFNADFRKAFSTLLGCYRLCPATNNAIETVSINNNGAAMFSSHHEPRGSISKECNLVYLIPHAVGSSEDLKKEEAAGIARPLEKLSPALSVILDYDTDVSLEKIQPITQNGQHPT
PostGolgi ctrl: inhibits growth of the yeast control strain. inhibition, % at 10 µM. efflux-deficient yeast background strain, growth absorbance A615, 16 h. 98,000 compounds, 5% hits. AID 738
PLAP activator: activates human placental alkaline phosphatase. P05187. purified PLAP enzyme, luminescent substrate read-out; active compounds read high. activation fold at 20 µM. 96,000 compounds, 1.2% hits; in the data active = activation fold above about 2
hDAT+cocaine: modulates human dopamine transporter uptake under cocaine | LLC-PK1 hDAT cells, [14C]-dopamine uptake with cocaine IC80; actives deviate in either direction | B-score at 10 µM | 110,000 compounds, 1.3% hits | AID 449768;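 active = Z score or B-score, a plate-position-corrected score, falls beyond the plate's 99.7% confidence bounds, in either direction; inactive = both scores lie inside the 99.7% bounds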;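 note: scored against the spread of the other compound wells on the same plate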
Cav3 T inh: inhibitors of human Cav3.2 T-type calcium channel; O95180; Cav3.2-expressing cells, Fluo-4 calcium fluorescence FDSS; active compounds read low; B-score at 10 µM; 100,000 compounds, 4% hits; AID 449739;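 active = single-dose well whose peak fluorescence ratio is a statistical outlier from its plate by either plate-standardised score or position-corrected B-score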
* = called active by the depositor. Sampled rows, rich in hits. Any-hit rate of the full collection: about 12%. Cut-off read from the data, not from the text of the source, unless noted: active = inhibition above about 30%; inactive = the rest.

How did CC(C)(C)n1nc(-c2ccc(Cl)cc2)c2c(N)ncnc21 do in these assays?
PostGolgi yeast: 1; PostGolgi ctrl: 65*; PLAP activator: 0.8; hDAT+cocaine: -0.56; Cav3 T inh: -0.28

How did CCOC(=O)C(C)Sc1nnc(Cc2cc(=O)[nH]c(=O)[nH]2)n1-c1ccc(Cl)cc1 (stereo not drawn) do in these assays?
PostGolgi yeast: 5; D1 allo mod: -0.85; PostGolgi ctrl: 6; hDAT+cocaine: -0.52; Cav3 T inh: 0.99

Results for COc1ccc(C(=O)Nc2nnc(C(F)(F)F)s2)cc1 ?
PostGolgi yeast: -3; D1 allo mod: -1.2; PostGolgi ctrl: 42*; PLAP activator: 1.1; hDAT+cocaine: -1.3; Cav3 T inh: 0.0018

What do the screens show for `c1ccc(C2=Nc3ccccc3SC2c2nc3ccccc3[nH]2)cc1` (stereo not drawn)?
PostGolgi yeast: 0; PostGolgi ctrl: 3; PLAP activator: 1.6; hDAT+cocaine: -0.53; Cav3 T inh: -0.02

Results for O=S(=O)(N1CCOCC1)n1c(Cc2ccccc2)nc2ccccc21 ?
PostGolgi yeast: -6; D1 allo mod: 4.4*; PostGolgi ctrl: 8; PLAP activator: 1.7; hDAT+cocaine: 0.12; Cav3 T inh: -1.6

What do the screens show for `CCCCCN=Cc1c(C)[nH]n(-c2nc3ccccc3s2)c1=O`?
PostGolgi yeast: 17; D1 allo mod: -1.2; PostGolgi ctrl: 3; PLAP activator: 1.6; hDAT+cocaine: 2.5*; Cav3 T inh: 0.49

What do the screens show for `Cc1ccc(-c2cn3nc(C)c(C)nc3n2)cc1`?
PostGolgi yeast: 1; D1 allo mod: -8.5*; PostGolgi ctrl: 30; PLAP activator: 0.8; hDAT+cocaine: -0.035

What do the screens show for `Cc1cc(C)c(NC(=O)C2CCCN2C(=O)NC2CCCCC2)c(C)c1` (stereo not drawn)?
hDAT+cocaine: -1.7; Cav3 T inh: 0.88

Results for CC(=O)Oc1ccccc1C(=O)Oc1ccc(/C=N/n2cnnc2)cc1 ?
PostGolgi yeast: 3; D1 allo mod: -3.3*; PostGolgi ctrl: 11; PLAP activator: 0.9; hDAT+cocaine: 1.7; Cav3 T inh: -0.0026

Results for CCOC(=O)Cn1c(=O)oc2cc(S(=O)(=O)NCc3cccs3)ccc21 ?
PostGolgi yeast: 7; D1 allo mod: -2.5; PostGolgi ctrl: 3; PLAP activator: 0.8; hDAT+cocaine: 0.48; Cav3 T inh: 0.41

How did Cc1cccc(NC(=O)COc2nsnc2N2CCOCC2)c1 do in these assays?
PostGolgi yeast: 7; PostGolgi ctrl: 8; PLAP activator: 1; hDAT+cocaine: 0.41; Cav3 T inh: 0.13

What do the screens show for `Cc1ccc(Cl)cc1NC(=O)CSC(N)=O`?
PostGolgi yeast: -4; PostGolgi ctrl: 9; PLAP activator: 1.7; hDAT+cocaine: 0.21; Cav3 T inh: -4.1

How did Cc1ccc(-c2nn(-c3ccccc3)cc2C2SCC(=O)N2Cc2ccccc2)o1 (stereo not drawn) do in these assays?
PostGolgi yeast: 2; D1 allo mod: 0.017; PostGolgi ctrl: 58*; PLAP activator: 1.4; hDAT+cocaine: -0.039; Cav3 T inh: -2.4

Results for Cc1nc2nc(-c3cccnc3)[nH]n2c(=O)c1C ?
PostGolgi yeast: 0; PostGolgi ctrl: 9; PLAP activator: 0.9

How did O=C(O)CCn1c(SCc2ccccc2)nc2ccccc21 do in these assays?
PostGolgi yeast: 11; D1 allo mod: 0.48; PostGolgi ctrl: -3; PLAP activator: 1.1; hDAT+cocaine: 1.5; Cav3 T inh: 0.066

Results for O=C(Nc1ccccc1C(=O)NCc1ccccc1)c1ccccc1 ?
PostGolgi yeast: -4; PostGolgi ctrl: 16; PLAP activator: 1; hDAT+cocaine: -0.95; Cav3 T inh: -1.3

How did COCCOC(=O)C(C#N)c1nc2ccccc2nc1N1CCCC1 (stereo not drawn) do in these assays?
PostGolgi yeast: -9; D1 allo mod: 3.2; PostGolgi ctrl: 11; PLAP activator: 0.9; hDAT+cocaine: 0.034; Cav3 T inh: 0.6

How did C#CCOCCOCCOCCNc1nc(N2CCN(C(=O)C([C@@H](C)CC)n3cc(C(N)COC(=O)C(F)(F)F)nn3)CC2)nc(N2CCN(C(=O)[C@H](CCCCN)n3cc(C(N)[C@H](C)CC)nn3)CC2)n1 (stereo partly drawn) do in these assays?
hDAT+cocaine: -0.69; Cav3 T inh: 0.26

How did N#CC1=C(N)Oc2n[nH]c(-c3ccccc3)c2C1c1cccc(OC(=O)N2CCOCC2)c1 (stereo not drawn) do in these assays?
PostGolgi yeast: 0; D1 allo mod: 2.6; PostGolgi ctrl: 6; PLAP activator: 1.5; hDAT+cocaine: -0.18; Cav3 T inh: 0.41

What do the screens show for `CC(C)CO/C(=N/S(=O)(=O)c1ccccc1)c1ccccc1`?
PostGolgi yeast: -7; PostGolgi ctrl: 7; PLAP activator: 0.9; hDAT+cocaine: -0.64; Cav3 T inh: -4.1*

Results for Cc1[nH]n2c(=O)c3c(nc2c1-c1ccc(Cl)cc1)CCC3 ?
PostGolgi yeast: -1; PostGolgi ctrl: 2; PLAP activator: 1.1; hDAT+cocaine: -2.7*; Cav3 T inh: 0.25

How did COc1ccc(/C(C#N)=C/c2c(-c3ccc(Cl)cc3)nc3c(C)cccn23)cc1 do in these assays?
PostGolgi yeast: -22; PostGolgi ctrl: 29; PLAP activator: 1.1; hDAT+cocaine: 0.9; Cav3 T inh: -5.8*

Results for Cc1ccccc1Nc1ncnc2c1cnn2-c1ccccc1 ?
PostGolgi yeast: -12; D1 allo mod: -1.5; PostGolgi ctrl: 23; PLAP activator: 0.9; hDAT+cocaine: 3.1*; Cav3 T inh: -2.8

What do the screens show for `CSc1cccc(NC(=O)CN(c2cccc(C)c2)S(C)(=O)=O)c1`?
PostGolgi yeast: -12; PostGolgi ctrl: 13; PLAP activator: 0.7; hDAT+cocaine: -0.82; Cav3 T inh: -4.3*

How did Fc1ccccc1CSc1nnc(-c2cnccn2)n1Cc1ccco1 do in these assays?
PostGolgi yeast: 6; D1 allo mod: -0.033; PostGolgi ctrl: 17

How did CC(=O)C1C(c2ccccc2OC(F)F)NC(=O)NC1(O)C(F)(F)F (stereo not drawn) do in these assays?
PostGolgi yeast: -7; PostGolgi ctrl: 11; PLAP activator: 1

Results for Nc1cc(=O)[nH]c(SCC(=O)Nc2cc(Cl)cc(Cl)c2)n1 ?
PostGolgi yeast: -10; PostGolgi ctrl: 17; PLAP activator: 0.9; hDAT+cocaine: -0.17; Cav3 T inh: -0.0071

What do the screens show for `O=C1CCn2nc(-c3ccc(Cl)cc3)cc2N1`?
PostGolgi yeast: -1; D1 allo mod: 0.89; PostGolgi ctrl: 3; PLAP activator: 1; hDAT+cocaine: 1.8; Cav3 T inh: 0.083

What do the screens show for `Cn1c(C(=O)N2CCCC(C(=O)NCCCc3ccccc3)C2)cc2sccc21` (stereo not drawn)?
PostGolgi yeast: -4; D1 allo mod: 0.041; PostGolgi ctrl: 8; PLAP activator: 1.7; hDAT+cocaine: 0.91; Cav3 T inh: -4.2*
